Only some compounds are listed: those with a hit (about 9.2% of all), similar ones and a draw of the others.
SMN2 splice enh: SMN2 splice variant enhancement; AID 1458; HEK293 SMN2-luciferase splicing reporter, luminescence, 30-36 h; Potency, µM (highest dose often 46.1 µM), most hits filed as activators; 2.8% of 210,000 active; also: nearly all actives have a fitted effect of over 55% in size
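HEK293 cells carry an SMN2 minigene-luciferase reporter in which exon 7 inclusion puts luciferase in frame. Cells were seeded at 2000 cells/well, attached for 10-12 hours, then exposed to compounds for 30-36 hours at 37C before ONE-Glo luminescence.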
Rab9 prom act: Rab9 promoter activation; Potency, µM (top dose mostly 9.22 µM), most hits filed as activators; AID 485297; 2.8% of 320,000 active; Huh7 Rab9 promoter-luciferase reporter, luminescence, 24 h; also: nearly all actives have a fitted effect of over 60% in size
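Huh7 cells stably carrying Rab9 promoter–luciferase reporter, plated 1500 cells/well, compound added after 2 h and incubated 24 h at 37 °C; luciferase luminescence then read after 10 min with detection reagent.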
FLuc counter: firefly luciferase modulation, counter-screen for miR-21 project; P08659; purified FLuc, Km substrates, luminescence inhibition; Potency, µM (highest dose often 57.5 µM), most hits filed as inhibitors; 6.9% of 360,000 active; also: nearly all actives have a fitted effect of over 55% in size
Target sequence (P08659 whole entry, looked up): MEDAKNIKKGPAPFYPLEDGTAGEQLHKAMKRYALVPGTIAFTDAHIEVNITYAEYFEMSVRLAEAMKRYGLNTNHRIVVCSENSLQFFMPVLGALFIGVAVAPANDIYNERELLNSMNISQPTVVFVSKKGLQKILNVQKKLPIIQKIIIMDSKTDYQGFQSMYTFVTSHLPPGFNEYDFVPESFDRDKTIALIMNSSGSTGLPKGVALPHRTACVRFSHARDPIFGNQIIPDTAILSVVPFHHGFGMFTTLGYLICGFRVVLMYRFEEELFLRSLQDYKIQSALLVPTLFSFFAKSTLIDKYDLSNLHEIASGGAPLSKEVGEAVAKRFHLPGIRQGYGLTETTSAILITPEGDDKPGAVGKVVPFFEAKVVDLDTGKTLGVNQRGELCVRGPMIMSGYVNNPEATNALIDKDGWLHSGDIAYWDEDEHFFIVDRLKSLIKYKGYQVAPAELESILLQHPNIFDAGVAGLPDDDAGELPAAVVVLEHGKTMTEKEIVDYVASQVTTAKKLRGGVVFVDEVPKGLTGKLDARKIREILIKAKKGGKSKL
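Purified P. pyralis luciferase, 10 nM final, with Km-level 10 uM D-luciferin and 10 uM ATP in 50 mM Tris acetate pH 7.5, 10 mM Mg acetate, 0.01% Tween-20, 0.05% BSA; 6-point qHTS titration about 60 µM downward; luminescence read.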
ELG1 repair inh: inhibitors of ELG1-dependent DNA repair in HEK293T cells; HEK293T ELG1-luciferase reporter, luminescence, 16 h; DNA damage induced by 5-fluorouridine; Potency, µM (top dose mostly 46.1 µM), usual class: inhibitors; 2.3% of 330,000 active; AID 504467; also: nearly all actives have a fitted effect of over 55% in size
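Overnight (16 hr) co-exposure of 2,000 cells/well to 5-fluorouridine and compound at 37 °C preceded detection. Luciferase was quantified via ONE-Glo luminescence; loss of signal denotes inhibition.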
ELG1 genotoxic: induces genotoxicity in HEK293T cells with luciferase-tagged ELG1; AID 504466; HEK293T ELG1-luciferase reporter, luminescence, 16 h; 1.3% of 330,000 active; Potency, µM (doses to about 46 µM), most hits filed as activators; also: nearly all actives have a fitted effect of over 60% in size
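After overnight (16 hr) compound treatment at 37 °C, ELG1-luciferase HEK293T cells were lysed with ONE-Glo; luminescence quantified 30 min later at room temperature.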
NPC1 promoter act: NPC1 promoter activation | Huh7 NPC1 promoter luciferase reporter, 24 h | Potency, µM (series often up to 9.22 µM), hits mostly activators | 2.4% of 320,000 active; also: nearly all actives have a fitted effect of over 60% in size
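Quantitative HTS used a cell-based reporter: Huh7 cells stably bearing the NPC1 promoter upstream of luciferase were treated with compounds for 24 h, and promoter activation was read as luminescence.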
Hits are given with their value; – = inactive; ? = inconclusive; · = no result given; [ ] = dose if it differs, or a comment. Calls follow the shape of the dose curve; as a rule, active = well fitted curve in the direction sought with a large enough effect; inconclusive = small, poorly fitted or top-dose-only effect, or another doubt; inactive = no such curve, though single readings can be large; an effect the other way counts as inactive or inconclusive.

SMILES | SMN2 splice enh | Rab9 prom act | FLuc counter | ELG1 repair inh | ELG1 genotoxic | NPC1 promoter act
Cc1ccc(NC(=O)CCOc2ccccc2)cc1 | · | 3.55µM | 13.5µM | ? | ? | ?
O=C(c1ccc2ccccc2c1)N1CCN(Cc2ccccc2)CC1 | · | – | 21.3µM | ? | – | ?
CCCC(=O)Nc1sc(Cc2ccccc2)c(C)c1C(N)=O | · | – | ? | ? | – | –
Clc1ccc(-c2nnc(-c3ccccc3Cl)o2)cc1 | · | 0.45µM | 1.2µM | ? | ? | 0.63µM
COc1ccc(CCNC2=C(Cl)C(=O)N(CCc3ccc(OC)c(OC)c3)C2=O)cc1OC | – | – | – | 13µM | – | –
O=C(COc1ccc2c(c1)CCC2)NCc1cccc(Cl)c1 | · | – | – | – | – | –
COc1cccc(-c2nn3c(-c4cccc(C)c4)nnc3s2)c1 | – | – | 19µM | ? | – | –
CC(=O)c1c(C)[nH]c(C(=O)N2CCN(c3ccc(F)cc3)CC2)c1C | – | – | – | – | – | –
CCc1ccccc1OCC(=O)Nc1cccc(S(=O)(=O)N2CCCC2)c1 | · | – | – | – | – | –
Clc1ccc(OCc2nc3ccccc3[nH]2)cc1 | 11µM | 1.1µM | 3.4µM | ? | ? | 2µM
Cc1ccc2oc(C(=O)N(Cc3ccncc3)CC3CCCO3)c(C)c2c1 (centres undefined) | · | ? | 11µM | ? | ? | ?
COc1ccc(-c2noc(CSc3ccccc3)n2)cc1OC | · | 4µM | 13µM | ? | – | ?
CC(=O)c1ccc(N2CCN(CC(=O)NC(=O)NCc3ccccc3)CC2)cc1 | · | – | – | – | – | –
Cc1[nH][nH]c(=O)c1C(c1ccc(-c2cccc(C(=O)O)c2)o1)c1c(C)[nH][nH]c1=O | · | ? | 15µM | – | – | –
CC1=C(C)CC(C(=O)NCCc2ccc(F)cc2)C(C(=O)O)C1 (centres undefined) | · | – | – | – | – | –
CCN(CC)CC(=O)Nc1ccc2c(c1)N(C(=O)CN(CC)CC)c1ccccc1CC2 | – | – | – | – | – | –
CCN(C(=O)c1cccs1)c1nnc(-c2ccncc2)s1 | – | ? | 13µM | – | ? | –
O=C(N/N=C/c1cn(-c2ccccc2)nc1-c1cc2ccccc2o1)c1ccccc1Br | 4.5µM | ? | 15µM | ? | ? | 3.2µM
Cc1ccc(S(=O)(=O)CC(=O)c2ccc3c(c2)OCCO3)cc1 | · | ? | 13µM | – | – | ?
CC(C)(C)C(=O)Nc1ccc(C(=O)N/N=C/c2ccccc2OC(=O)c2ccc(Cl)cc2)cc1 | – | – | – | 18µM | – | –
O=C(NN=C1C2CC3CC(C2)CC1C3)c1ccccc1O | · | – | 16.9µM | – | – | –
C=CCn1c(SCC(N)=O)nc2sc3c(c2c1=O)CCC3 | · | – | – | – | – | –
Cc1ccccc1-c1cc2c(nn1)-c1ccccc1C2=O | ? | 4µM | 1.3µM | ? | ? | 3.2µM
COc1cccc(C(=O)Nc2ccc(S(=O)(=O)Nc3onc(C)c3C)cc2)c1 | – | – | ? | ? | – | –
COC(=O)C1CCN(C(=O)CCCOc2ccccc2)CC1 | · | 2.2µM | 4.8µM | ? | 2.6µM | ?
SMILES | SMN2 splice enh | Rab9 prom act | FLuc counter | ELG1 repair inh | ELG1 genotoxic | NPC1 promoter act
Cc1[nH]c2ccccc2c1-c1csc(NC(=O)CN2CCOCC2)n1 | – | – | – | – | – | –
CC(=O)c1c(C)[nH]c(C(=O)Nc2cccc(C)c2C)c1C | · | – | – | ? | – | –
Cc1ccc(CNC(=O)CCc2nc3ccccc3c(=O)[nH]2)cc1 | – | – | – | – | – | –
CC1(C)N=C(N)N=C(N)N1c1cccc(OCc2cccc(N)c2)c1 | –[9.22 µM] | · | · | · | · | ·
COc1cc2c(cc1OC)C1=NC(=O)CN1C(SCc1ccccc1C)=N2 | – | – | – | 10.3µM | – | –
Nc1cc2nn(-c3ccccc3)nc2cc1Cl | 3.16µM | – | 1.35µM | ? | – | –
CC(=O)Nc1cccc(NC(=O)CSc2nc(C3CC3)nc3ccccc23)c1 | · | – | – | 18µM | – | –
COC(=O)CCCCC1SCC(NC(=O)c2ccccc2)C1=O (centres undefined) | – | – | – | – | – | –
Cc1c(C(=O)Nc2nnc(C(F)(F)F)s2)oc2ccccc12 | – | ? | 11µM | – | – | ?
COc1ccc(/C=C(/NC(=O)c2ccccc2)c2nc3ccccc3[nH]2)cc1OC | – | – | – | – | – | –
O=C(NCCc1ccc(Cl)cc1)c1cnc2sc(N3CCCCC3)nn2c1=O | · | · | – | · | · | ·
COc1cc(-c2nc3ccccn3c2/N=C/c2ccc(F)cc2)ccc1O | – | – | ? | – | – | –
O=C(CC1SC(N2CCCCC2)=NC1=O)Nc1cccc(C(=O)NCc2ccc(F)cc2)c1 (centres undefined) | · | – | ? | – | – | –
Cc1ccc(CNC(=O)CCCN2C(=O)COc3ccc(C)cc32)cc1 | · | · | – | · | · | ·
COc1c([N+](=O)[O-])c(=O)n(-c2ccccc2)c2ccccc12 | – | – | – | – | – | –
O=C(Oc1ccc(C(=S)N2CCC(O)CC2)cc1)c1ccc(Cl)cc1 | – | – | 5.4µM | – | – | –
COC(=O)c1ccc(C(=O)N=c2sccn2C)cc1 | · | 2.8µM | 15µM | ? | ? | 2.8µM
Cc1cn(-c2ccc(Br)cc2)[nH]c1=O | – | – | ? | ? | 18.4µM | –
COc1ccc(-c2cc(C(F)(F)F)n3nc(C(=O)N4CCCCC4)cc3n2)cc1 | – | – | ? | – | – | –
O=C(O)c1cc(-c2ccc(-c3ccc(F)cc3)o2)nc2ccccc12 | · | 0.891µM | 0.135µM | ? | ? | 2.51µM
Cc1cc(C)cc(OC(C)C(=O)Nc2c(C(=O)c3ccccc3)oc3ccccc23)c1 (centres undefined) | – | · | – | · | · | ·
O=C(O)/C=C/c1ccccc1Oc1ccc(Cl)cc1Cl | – | – | 15µM | – | – | –
COc1ccc(-c2nc(-c3ccncc3)no2)c(OC)c1 | · | 0.71µM | 0.95µM | ? | 2.9µM | ?
Cc1nc(N2CCOCC2)c2c(C(=O)N(C)Cc3ccccc3)c(C)oc2n1 | · | · | – | · | · | ·
COCC(=O)Nc1ccccc1C(=O)Nc1ccc(OC)cc1 | ? | 2.82µM | – | ? | ? | ?
CC(=O)C1=C(O)C(=O)N(c2ccc(Br)cn2)C1c1ccc(F)cc1 (centres undefined) | – | 3.98µM | – | ? | ? | 2.24µM
CCOC(=O)/C(C#N)=C/c1c[nH]c2ccccc12 | – | – | 19µM | ? | – | –

Screening data (PubChem BioAssay)
